Results filed as inconclusive are left out. The source made the active and inactive calls. How the source made its calls, unless noted: active means hit-call score of the fitted dose curve at least 0.9, where 1 is the maximum; inconclusive means response in the unintended direction; inactive means score below 0.9.

Assay [1] is described as follows: TOX21_p53_BLA_p2_viability: Viability Assessment in the Tox21 HCT-116 p53 Agonism Beta-lactamase Assay, Phase 2 (AID 2283591).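 Further: compound exposure lasted 16 h at 37 °C; actives lower the ATP signal meaning cytotoxicity.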 Put shortly:
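Cytotoxicity readout: CellTiter-Glo ATP luminescence, 30 min at room temperature, after the beta-lactamase read. Cells were HCT116 exposed 16 h at 37C to compounds pin-transferred at 217-fold dilution from DMSO stocks.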

The target of assay [2] is Cellular tumor antigen p53 (Homo sapiens) (UniProt P04637). Briefly: TOX21_p53_BLA_p2_ratio: Tox21 HCT-116 p53 Agonism Beta-lactamase Assay, Ratio, Phase 2 (AID 2283592). An outline of the steps:
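HCT116 p53-bla; 4000 cells/well; 5 h pre-incubation; cpd in DMSO, 217-fold dilution; 16 h 37C/5% CO2; CCF4-AM 2 h RT; Ex 405, Em 460/530 ratio; DMSO = baseline; positive fitting direction.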

The target is the same in assay [3]. In words: TOX21_p53_BLA_p3_ratio: Tox21 HCT-116 p53 Agonism Beta-lactamase Assay, Ratio, Phase 3 (AID 2283596). Put shortly:
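HCT116 p53-bla cells (4000/well) given compound in DMSO (217-fold dilution) after 5 h, incubated 16 h at 37C. CCF4-AM substrate 2 h at room temperature; 460/530 nm emission ratio, gain fitted against DMSO.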

A short description of assay [4]: TOX21_p53_BLA_p4_viability: Viability Assessment in the Tox21 HCT-116 p53 Agonism Beta-lactamase Assay, Phase 4 (AID 2283597).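 Further: hits lower the luminescence signal meaning cytotoxicity.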 Put shortly: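 Cells plated, 5 h pre-incubation; DMSO compounds pinned (217-fold dilution); 16 h, 37C/5% CO2; CCF4-AM 2 h RT; CellTiter-Glo 30 min RT; luminescence read.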
The target in assay [5] is Cellular tumor antigen p53 (Homo sapiens) (UniProt P04637). In words: TOX21_p53_BLA_p5_ratio: Tox21 HCT-116 p53 Agonism Beta-lactamase Assay, Ratio, Phase 5 (AID 2283599). An outline of the steps:
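Beta-lactamase reporter ratio (blue 460 nm over green 530 nm, 405 nm excitation) after 2 h CCF4-AM loading, in HCT-116 cells exposed 16 h at 37 C to compounds pinned at 217-fold dilution. Increases relative to DMSO baseline scored.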

Assay [6] has the same target. In words: TOX21_p53_BLA_p4_ratio: Tox21 HCT-116 p53 Agonism Beta-lactamase Assay, Ratio, Phase 4 (AID 2283601). An outline of the steps:
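Signal is the blue/green (460nm/530nm) ratio of cleaved versus uncleaved CCF4-AM substrate, read after 2 h substrate loading. Cells were HCT116 carrying the p53-responsive beta-lactamase reporter, dosed 16 h at 37C, 5% CO2; CellTiter-Glo measured in parallel.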

Assay [7] can be described thus: TOX21_p53_BLA_p5_viability: Viability Assessment in the Tox21 HCT-116 p53 Agonism Beta-lactamase Assay, Phase 5 (AID 2283600). An outline of the steps: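 4000 cells/well; 5 h pre-incubation; DMSO compounds pin-transferred, 217-fold dilution; 16 h, 37C/5% CO2; CCF4-AM 2 h RT; CellTiter-Glo 30 min RT; luminescence.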
Assay [8] has as its system Brachyury (BRA) Protein Expression, Deisenroth Lab, TBXT (gene 6862). Briefly: CCTE_Deisenroth_DEVTOX-GLR_legacy_Bra: (Legacy) CCTE's DevTox GLR-Endo Assay Evaluation of Brachyury (BRA) Protein Expression, Deisenroth Lab (AID 2284329; active means hit-call score of the fitted dose curve at least 0.9, where 1 is the maximum; inactive means score below 0.9). Put shortly:
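Human pluripotent RUES2-GLR line was exposed twice during 48 h differentiation to a 10-point series, 1 nM - 200 uM. Fraction of Bra-positive cells was scored by imaging against pluripotent baseline and fitted after 0.2% DMSO subtraction.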

A short description of assay [9]: CCTE_Deisenroth_DEVTOX-GLR_legacy_CellCount: (Legacy) Viability Assessment in CCTE's DevTox GLR-Endo Assay, Deisenroth Lab (AID 2284331; active means hit-call score of the fitted dose curve at least 0.9, where 1 is the maximum; inactive means score below 0.9). The following applies: actives raise or lower the signal. Put shortly:
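Seed RUES2-GLR 24 h; differentiate 48 h, dosing at 0 and 24 h; fix, stain nuclei; image 5 fields/well; count nuclei. Conc. 1 nM - 200 uM, single technical replicate, n=4 experiments; bidirectional fit vs 0.2% DMSO.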

Assay [10] relates to SRY-box transcription factor 17 (SOX17) Protein Expression, Deisenroth Lab, SOX17 (gene 64321). In words: CCTE_Deisenroth_DEVTOX-GLR_legacy_Sox17: (Legacy) CCTE's DevTox GLR-Endo Assay Evaluation of SRY-box transcription factor 17 (SOX17) Protein Expression, Deisenroth Lab (AID 2284341; active means hit-call score of the fitted dose curve at least 0.9, where 1 is the maximum; inactive means score below 0.9). The following applies: actives raise or lower the signal. Put shortly:
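Using the RUES2-GLR line, compounds are tested as 10-point series during 48-h defined-media differentiation. Sox17 reporter fluorescence per cell determines positivity; endpoint is percentage positive, analysed bidirectionally versus DMSO baseline.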

Assay [11] deals with SRY-box transcription factor 2 (SOX2) Protein Expression, Deisenroth Lab, SOX2 (gene 6657). Briefly: CCTE_Deisenroth_DEVTOX-GLR_legacy_Sox2: (Legacy) CCTE's DevTox GLR-Endo Assay Evaluation of SRY-box transcription factor 2 (SOX2) Protein Expression, Deisenroth Lab (AID 2284346; active means hit-call score of the fitted dose curve at least 0.9, where 1 is the maximum; inactive means score below 0.9). An outline of the steps:
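hPSC RUES2-GLR, 384-well; 24 h seed → 48 h endoderm differentiation, 2 doses q24h, 1 nM–200 uM. Fix, nuclear dye, 5 fields/well. Sox2+ cells/cell count; cell positive if >5x BMAD over endoderm ctrl; gain direction vs DMSO.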

For assay [12] the test system is unchanged. Briefly: CCTE_Deisenroth_DEVTOX-GLR_Endo_SOX2: CCTE's DevTox GLR-Endo Assay Evaluation of SRY-box transcription factor 2 (SOX2) Protein Expression, Deisenroth Lab (AID 2284412). Put shortly: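 RUES2-GLR human pluripotent cells were seeded 24 h, then differentiated 48 h with two chemical exposures 24 h apart. Cells were fixed, nuclei stained and imaged by high-content microscopy. Endpoint is %SOX2+ cells over cell count, minus 0.2% DMSO control; 10-point series 1 nM–200 uM.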

The subject of assay [13] is SRY-box transcription factor 17 (SOX17) Protein Expression, Deisenroth Lab, SOX17 (gene 64321). Briefly: CCTE_Deisenroth_DEVTOX-GLR_Endo_SOX17: CCTE's DevTox GLR-Endo Assay Evaluation of SRY-box transcription factor 17 (SOX17) Protein Expression, Deisenroth Lab (AID 2284413; active means hit-call score of the fitted dose curve at least 0.9, where 1 is the maximum; inactive means score below 0.9). Put shortly: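 Seed RUES2-GLR cells 24 h; start endoderm differentiation; dose at 0 and 24 h (1 nM - 200 uM, 10 points); fix at 48 h, stain nuclei, image 5 fields/well; compute SOX17+/total cells vs 0.2% DMSO.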

The test system of assay [14] is Brachyury (BRA) Protein Expression, TBXT (gene 6862). In words: CCTE_Deisenroth_DEVTOX-GLR_Endo_BRA: CCTE's DevTox GLR-Endo Assay Evaluation of Brachyury (BRA) Protein Expression, Deisenroth Lab (AID 2284417; active means hit-call score of the fitted dose curve at least 0.9, where 1 is the maximum; inactive means score below 0.9). An outline of the steps: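 Percent BRA+ (mesoderm) RUES2-GLR cells after 48 h differentiation with two exposures, 1 nM - 200 uM; 0.2% DMSO control subtracted.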

Assay [15] can be described thus: CCTE_Deisenroth_DEVTOX-GLR_Endo_CellCount: Viability Assessment in CCTE's DevTox GLR-Endo Assay, Deisenroth Lab (AID 2284420; active means hit-call score of the fitted dose curve at least 0.9, where 1 is the maximum; inactive means score below 0.9). An outline of the steps: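 Human pluripotent RUES2-GLR line; 24 h pre-seed; 48 h endoderm-directed differentiation; 2 doses, q24h; 10 conc., 1 nM - 200 uM; fix + nuclear dye; 5 fields/well imaged; readout = nuclei count, % change vs 0.2% DMSO; n=4.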

The test system of assay [16] is SRY-box transcription factor 17 (SOX17) Protein Expression, Deisenroth Lab, SOX17 (gene 64321). Briefly: CCTE_Deisenroth_DEVTOX-GLR_Pluri_SOX17: CCTE's DevTox GLR-Pluri Assay Evaluation of SRY-box transcription factor 17 (SOX17) Protein Expression, Deisenroth Lab (AID 2284427). Put shortly:
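Human RUES2-GLR pluripotent line; 24 h seeding, 48 h defined-media differentiation, 2 doses q24h, 10 conc 1 nM - 200 uM. Fix, nuclear stain, image 5 fields/well. Endpoint = %SOX17+ minus 0.2% DMSO; n=4.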

For assay [17], the system named is SRY-box transcription factor 2 (SOX2) Protein Expression, Deisenroth Lab, SOX2 (gene 6657). Briefly: CCTE_Deisenroth_DEVTOX-GLR_Pluri_SOX2: CCTE's DevTox GLR-Pluri Assay Evaluation of SRY-box transcription factor 2 (SOX2) Protein Expression, Deisenroth Lab (AID 2284428; active means hit-call score of the fitted dose curve at least 0.9, where 1 is the maximum; inactive means score below 0.9). Put shortly: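 Steps: seed RUES2-GLR cells for 24 h; start 48 h differentiation in defined media; dose test chemicals at 0 and 24 h (1 nM–200 uM); fix, stain nuclei, image; compute SOX2+ percentage against 0.2% DMSO wells.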

The subject of assay [18] is Brachyury (BRA) Protein Expression, Deisenroth Lab, TBXT (gene 6862). In words: CCTE_Deisenroth_DEVTOX-GLR_Pluri_BRA: CCTE's DevTox GLR-Pluri Assay Evaluation of Brachyury (BRA) Protein Expression, Deisenroth Lab (AID 2284429). Put shortly:
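An inducible fluorescent BRA reporter in RUES2-GLR cells tracks mesoderm differentiation. Compounds (10 concentrations, 1 nM - 200 uM) are dosed twice within a 48-h differentiation. The endpoint subtracts the 0.2% DMSO control from percent BRA+ cells.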

Assay [19] can be described thus: CCTE_Deisenroth_DEVTOX-GLR_Pluri_CellCount: Viability Assessment in CCTE's DevTox GLR-Pluri Assay Evaluation of Total Cell Counts, Deisenroth Lab (AID 2284430; active means hit-call score of the fitted dose curve at least 0.9, where 1 is the maximum; inactive means score below 0.9). An outline of the steps:
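RUES2-GLR human pluripotent cells, seeded 24 h, then differentiated 48 h with two chemical exposures 24 h apart; 10-point series 1 nM - 200 uM. Fixed, nuclear-stained, imaged (5 fields/well); nuclei count as % change vs 0.2% DMSO.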

Chain of Cellular tumor antigen p53 (Homo sapiens) (P04637 whole entry, looked up): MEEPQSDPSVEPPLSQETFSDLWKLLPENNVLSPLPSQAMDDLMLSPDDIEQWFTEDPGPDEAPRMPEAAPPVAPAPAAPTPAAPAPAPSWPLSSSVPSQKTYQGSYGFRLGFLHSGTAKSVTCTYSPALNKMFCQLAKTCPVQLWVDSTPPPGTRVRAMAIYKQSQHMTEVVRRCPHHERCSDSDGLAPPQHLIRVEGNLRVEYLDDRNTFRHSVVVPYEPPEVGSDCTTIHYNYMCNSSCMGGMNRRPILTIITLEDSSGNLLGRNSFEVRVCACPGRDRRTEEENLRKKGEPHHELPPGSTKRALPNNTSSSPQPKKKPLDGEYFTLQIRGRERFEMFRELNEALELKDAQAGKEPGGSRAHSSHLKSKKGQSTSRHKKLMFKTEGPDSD

For the compound `C[N+]1(C)CCCC(OC(=O)C(O)(c2ccccc2)c2ccccc2)C1` (stereo not given), the compound was called inactive in assay [1], in [2], in assay [3], in assay [4], in assay [5] and in assay [6].

Turning to `CC(C)(O)C(=O)O`, the call in assay [1], in assay [2], in assay [3], in assay [4], in [5] and in [6] was inactive.

For `CC(NNC(=O)c1ccccc1)c1ccccc1` (stereo not given), the call in assay [1], in assay [2], in assay [3], in assay [4], in [5] and in assay [6] was inactive.

In the case of `Cc1occc1S`, the call in assay [1], in assay [2], in [3], in [4], in [5] and in [6] was inactive.

`CCCCCCCCCCCC[N+](C)(C)CC(=O)O`: the compound was classed as inactive in assay [1], in assay [2], in assay [3], in assay [4], in assay [5] and in assay [6].

With `CN=C(NC#N)NCCSCc1csc(N=C(N)N)n1`, the compound was called inactive in [1], in assay [2], in [3], in assay [4], in assay [5] and in assay [6].

As to `NCC(O)CC(=O)O` (stereo not given), the call in assay [1], in assay [2], in [3], in assay [4], in assay [5] and in [6] was inactive.

In the case of `COc1cc2c(c(OC)c1OC)-c1c(cc3c(c1OC)OCO3)C[C@@H](C)[C@](C)(O)C2`, the result in [1], in [2], in assay [3], in assay [4] and in assay [6] was inactive.

In the case of `CCCCC(=O)O[C@H]1CC[C@H]2[C@@H]3CCc4cc(O)ccc4[C@H]3CC[C@]12C`, the outcome in [1], in assay [2], in assay [3], in assay [4] and in assay [6] was inactive.

Take `N.N.O=C([O-])C1(C(=O)[O-])CCC1.[Pt+4]`: the compound was classed as inactive in assay [1], in [2], in assay [3], in [5] and in assay [7].

`COc1cc(NS(=O)(=O)c2ccc(N)cc2)ncn1`: the result in [1], in assay [2], in [3], in [5] and in [7] was inactive.

Turning to `Cc1c(NC(=O)c2cccnc2)c(=O)n(-c2ccccc2)n1C`, the compound was called inactive in assay [1], in assay [2], in assay [3], in [5] and in assay [7].

Take `NC(CSCC(=O)O)C(=O)O` (stereo not given): the compound was called inactive in [1], in assay [2], in [3], in assay [5] and in assay [7].

For the compound `CN1CCN2c3ccccc3Cc3ccccc3C2C1` (stereo not given), the AC50 in [1] was 38.9 µM (active); in [2], 44.4 µM (active); in [4], 37.8 µM (active); in [6], 43.6 µM (active); in assay [8], 52.7 µM (active); in assay [9], 36.5 µM (active). For the same compound, the AC50 was 34.3 µM (active) in assay [10]; 50.1 µM (active) in [11]; 89.7 µM (active) in [12]; 34.1 µM (active) in assay [13]; 71.3 µM (active) in assay [14]; 36.4 µM (active) in assay [15]. Also, the AC50 in assay [16] is 57 µM (active); in assay [17], 24.3 µM (active); in assay [18] it was 100 µM (active); in assay [19] it was 0.877 µM (active). For the same compound, the result in [3] and in assay [7] was inactive.
